Reference: PubChem BioAssay (NCI)
This is part of a sample that, as a whole, favours compounds with a hit. Of some 83,000 tested, about 20% had one in any assay.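 Percent growth is the endpoint: 0 to 100 indicates growth inhibition (40 means 60% inhibition), 0 means no net growth, and negative values indicate cell death.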 Active and inactive are the calls of the source. Rule for the calls: active = growth percent below 10; inactive = the rest.

Columns and labels:
Experiment in all cases: NCI-60 one-dose screen, 48 h (100 = growth as untreated, 0 = no growth, -100 = all killed)
Settings in all cases: 10 µM
SK-MEL-2 melanoma = test system: SK-MEL-2 melanoma
EKVX NSCLC = test system: EKVX NSCLC
SN12C renal = test system: SN12C renal
UO-31 renal = test system: UO-31 renal
TK-10 renal = test system: TK-10 renal
ACHN renal = test system: ACHN renal
CAKI-1 renal = test system: CAKI-1 renal
A498 renal = test system: A498 renal
CCRF-CEM leukemia = test system: CCRF-CEM leukemia
MOLT-4 leukemia = test system: MOLT-4 leukemia
SR leukemia = test system: SR leukemia
RPMI-8226 leukemia = test system: RPMI-8226 leukemia
OVCAR-5 ovarian = test system: OVCAR-5 ovarian
OVCAR-4 ovarian = test system: OVCAR-4 ovarian
SK-OV-3 ovarian = test system: SK-OV-3 ovarian
IGROV1 ovarian = test system: IGROV1 ovarian
OVCAR-3 ovarian = test system: OVCAR-3 ovarian
HS 578T breast = test system: HS 578T breast
NCI/ADR-RES ovarian = test system: NCI/ADR-RES ovarian
OVCAR-8 ovarian = test system: OVCAR-8 ovarian

Measured: growth

O=C(NO)c1ccc(CNC(=O)[C@H]2Cc3c([nH]c4ccccc34)[C@H](c3ccc(Cl)cc3)N2)cc1
active: SK-MEL-2 melanoma -21.5% | TK-10 renal 4.19% | A498 renal -6.62% | MOLT-4 leukemia 5.97% | OVCAR-5 ovarian -6.43% | SK-OV-3 ovarian -12.7% | IGROV1 ovarian -24.6% | OVCAR-3 ovarian 7.44% | HS 578T breast 6.12%
inactive: EKVX NSCLC 25% | SN12C renal 15.1% | UO-31 renal 21.8% | ACHN renal 28.6% | CAKI-1 renal 29% | CCRF-CEM leukemia 17.4% | SR leukemia 17.2% | RPMI-8226 leukemia 16.9% | OVCAR-4 ovarian 39.7% | NCI/ADR-RES ovarian 42%

CC(=O)c1ccc(Nc2nc(SCCC(C)C)nc(-c3ccc(F)cc3)c2C#N)cc1
inactive: SK-MEL-2 melanoma 117% | EKVX NSCLC 52.7% | SN12C renal 22.7% | UO-31 renal 24.7% | CAKI-1 renal 16.2% | A498 renal 15.6% | CCRF-CEM leukemia 86.9% | MOLT-4 leukemia 76.9% | SR leukemia 64.9% | RPMI-8226 leukemia 81.7% | OVCAR-5 ovarian 53.4% | SK-OV-3 ovarian 98.7% | IGROV1 ovarian 16% | OVCAR-3 ovarian 19% | HS 578T breast 32% | NCI/ADR-RES ovarian 23.9%
active: TK-10 renal 6.32% | ACHN renal -42.9% | OVCAR-4 ovarian -6.74%

CSc1nc(-c2cccc(C)c2)c2cc(-c3ccccc3)n(C)c2n1
active: OVCAR-3 ovarian -32.4% | HS 578T breast 9.16% | NCI/ADR-RES ovarian -19.6%
inactive: SK-MEL-2 melanoma 12.2% | EKVX NSCLC 18.4% | SN12C renal 20% | UO-31 renal 29.8% | TK-10 renal 58.1% | ACHN renal 32.4% | CAKI-1 renal 26.2% | A498 renal 65.5% | CCRF-CEM leukemia 17.5% | MOLT-4 leukemia 16.8% | SR leukemia 11.7% | OVCAR-8 ovarian 25.2% | OVCAR-5 ovarian 49.6% | OVCAR-4 ovarian 31.5% | SK-OV-3 ovarian 69% | IGROV1 ovarian 34.3%

N#Cc1ccc(-c2nn(-c3ccc(C(=O)O)cc3)cc2CNc2cc(Cl)cc(Cl)c2)cc1
inactive: SK-MEL-2 melanoma 81.7% | EKVX NSCLC 63.3% | SN12C renal 50.9% | UO-31 renal 33.2% | TK-10 renal 111% | ACHN renal 55.3% | CAKI-1 renal 63% | A498 renal 103% | CCRF-CEM leukemia 13.7% | MOLT-4 leukemia 15.8% | SR leukemia 36.5% | RPMI-8226 leukemia 21.6% | OVCAR-8 ovarian 47.6% | OVCAR-5 ovarian 84% | SK-OV-3 ovarian 126% | IGROV1 ovarian 52.5% | OVCAR-3 ovarian 45.7% | HS 578T breast 50.2% | NCI/ADR-RES ovarian 17.2%

CN1CCCN(Cc2ccc(C(=O)Nc3cccc(Nc4ccc5c(O)cccc5n4)c3)cc2C(F)(F)F)CC1
inactive: A498 renal 61.8% | SR leukemia 11.4% | NCI/ADR-RES ovarian 37.7%
active: SK-MEL-2 melanoma -76.5% | EKVX NSCLC -87% | SN12C renal -86.1% | UO-31 renal -56.1% | TK-10 renal -65.3% | ACHN renal -74.7% | CAKI-1 renal -85.3% | CCRF-CEM leukemia 8.39% | MOLT-4 leukemia 9.64% | RPMI-8226 leukemia 2.61% | OVCAR-8 ovarian -22% | OVCAR-5 ovarian -82.1% | SK-OV-3 ovarian -58.9% | IGROV1 ovarian -78.9% | OVCAR-3 ovarian -35.8% | HS 578T breast -41.2%

O=C(NO)c1ccc(Cn2ccc3c(NCc4ccccc4)ncnc32)cc1
active: SK-MEL-2 melanoma -2.65% | UO-31 renal 4.26% | TK-10 renal -7.3% | ACHN renal 0.241% | CAKI-1 renal 2.72% | A498 renal -20.1% | CCRF-CEM leukemia 8.45% | MOLT-4 leukemia 3.81% | OVCAR-5 ovarian -8.63% | SK-OV-3 ovarian -30.5% | IGROV1 ovarian -40.1% | OVCAR-3 ovarian 8.99% | HS 578T breast -0.0703% | NCI/ADR-RES ovarian -32.1%
inactive: EKVX NSCLC 21.4% | SN12C renal 13.9% | SR leukemia 12.7% | RPMI-8226 leukemia 17.2% | OVCAR-4 ovarian 36%

O=C(Nc1ccc(Cl)c(C(F)(F)F)c1)c1cncc(C#Cc2cnc3ccc(N4CCOCC4)nn23)c1
inactive: EKVX NSCLC 19.2% | TK-10 renal 23.8% | CCRF-CEM leukemia 37.5% | OVCAR-5 ovarian 19.4% | OVCAR-4 ovarian 13.6% | SK-OV-3 ovarian 10.7% | OVCAR-3 ovarian 13.6%
active: SK-MEL-2 melanoma -33.8% | SN12C renal 6.18% | UO-31 renal -33.6% | ACHN renal -35% | CAKI-1 renal 9.84% | A498 renal -19.3% | MOLT-4 leukemia 0.617% | SR leukemia 2.44% | OVCAR-8 ovarian 3.66% | IGROV1 ovarian -14.1% | HS 578T breast -25.3% | NCI/ADR-RES ovarian -5.95%

CC(=O)NS(=O)(=O)c1ccc(NC(=O)CSC2=NC(c3ccccc3)C(C(C)=O)=C(C)N2)cc1 (stereo not given)
inactive: SK-MEL-2 melanoma 115% | EKVX NSCLC 104% | SN12C renal 111% | UO-31 renal 91.5% | TK-10 renal 116% | ACHN renal 111% | CAKI-1 renal 99.4% | A498 renal 133% | CCRF-CEM leukemia 95.4% | MOLT-4 leukemia 109% | SR leukemia 101% | RPMI-8226 leukemia 96% | OVCAR-5 ovarian 104% | OVCAR-4 ovarian 113% | SK-OV-3 ovarian 100% | IGROV1 ovarian 108% | OVCAR-3 ovarian 133% | HS 578T breast 107% | NCI/ADR-RES ovarian 99.6%

O=C(CSc1nnc(-c2c[nH]c3ccccc23)n1-c1ccccc1)Nc1ccc(C(=O)/C=C/c2ccc(Cl)cc2)cc1
active: RPMI-8226 leukemia 4.94%
inactive: SK-MEL-2 melanoma 87.6% | EKVX NSCLC 59% | SN12C renal 83% | UO-31 renal 45.8% | TK-10 renal 91.8% | ACHN renal 68.4% | CAKI-1 renal 68.2% | A498 renal 90.7% | CCRF-CEM leukemia 83.7% | MOLT-4 leukemia 58.8% | SR leukemia 70.8% | OVCAR-5 ovarian 98.2% | OVCAR-4 ovarian 74.8% | SK-OV-3 ovarian 80.7% | IGROV1 ovarian 74.7% | OVCAR-3 ovarian 69.6% | HS 578T breast 73.2% | NCI/ADR-RES ovarian 92.9%

CC(=O)c1cc(C(=O)N2c3ccccc3Sc3ccccc32)n2ccc(C)cc12
active: SR leukemia 6.72%
inactive: SK-MEL-2 melanoma 72.5% | EKVX NSCLC 53.1% | SN12C renal 42.3% | UO-31 renal 35.1% | TK-10 renal 78.9% | ACHN renal 29.1% | CAKI-1 renal 35.3% | A498 renal 85.4% | CCRF-CEM leukemia 24.8% | MOLT-4 leukemia 22.6% | OVCAR-8 ovarian 45.9% | OVCAR-5 ovarian 66.8% | OVCAR-4 ovarian 51.7% | SK-OV-3 ovarian 99.8% | IGROV1 ovarian 37.1% | OVCAR-3 ovarian 58% | HS 578T breast 53.7% | NCI/ADR-RES ovarian 18.4%

O=C(CSc1nnc(-c2c[nH]c3ccccc23)n1-c1ccccc1)c1ccccc1
active: OVCAR-4 ovarian -2.47%
inactive: SK-MEL-2 melanoma 91.9% | EKVX NSCLC 68.4% | SN12C renal 44.7% | UO-31 renal 55.5% | TK-10 renal 72% | ACHN renal 60.5% | CAKI-1 renal 53.2% | A498 renal 106% | CCRF-CEM leukemia 91.4% | MOLT-4 leukemia 90.6% | SR leukemia 81.6% | RPMI-8226 leukemia 81.3% | OVCAR-5 ovarian 88.6% | SK-OV-3 ovarian 85.6% | IGROV1 ovarian 55.1% | OVCAR-3 ovarian 60.8% | HS 578T breast 24.1% | NCI/ADR-RES ovarian 14.8%

O=C(CNc1nc(-c2ccccc2)cs1)Nc1ccc(Cl)cc1
inactive: CCRF-CEM leukemia 12.3%
active: SK-MEL-2 melanoma -84.1% | EKVX NSCLC -95.3% | SN12C renal -97.2% | UO-31 renal -99.8% | TK-10 renal -93.9% | ACHN renal -100% | CAKI-1 renal -82.4% | A498 renal -93.4% | MOLT-4 leukemia -26.5% | SR leukemia -18.7% | RPMI-8226 leukemia 2.96% | OVCAR-8 ovarian -28.8% | OVCAR-5 ovarian -95.4% | SK-OV-3 ovarian -82.9% | IGROV1 ovarian -78.6% | OVCAR-3 ovarian -36.6% | HS 578T breast -3.04% | NCI/ADR-RES ovarian -30.3%

CC(=O)c1ccc(Nc2nc(SC(C)C)nc(-c3ccccc3)c2C#N)cc1
active: UO-31 renal -53.6% | TK-10 renal 6.61% | ACHN renal -56.9% | CAKI-1 renal 8.35% | OVCAR-8 ovarian 5.17% | OVCAR-4 ovarian -19.1% | IGROV1 ovarian 8.92% | NCI/ADR-RES ovarian 1.21%
inactive: SK-MEL-2 melanoma 111% | EKVX NSCLC 39.7% | SN12C renal 10.9% | A498 renal 94.7% | CCRF-CEM leukemia 97.5% | MOLT-4 leukemia 82.9% | SR leukemia 70% | OVCAR-5 ovarian 55.8% | SK-OV-3 ovarian 36.2% | OVCAR-3 ovarian 25.3% | HS 578T breast 28.2%

O=[N+]([O-])c1ccc(-c2nc(-c3ccccc3)c(-c3ccccc3)n2-c2ccc(S(=O)(=O)Nc3ncccn3)cc2)cc1
inactive: SK-MEL-2 melanoma 69.4% | EKVX NSCLC 22.8% | SN12C renal 38.9% | UO-31 renal 22.1% | TK-10 renal 66% | ACHN renal 50.1% | CAKI-1 renal 29% | A498 renal 79.3% | CCRF-CEM leukemia 20.8% | MOLT-4 leukemia 26.2% | SR leukemia 45% | OVCAR-8 ovarian 54.5% | OVCAR-5 ovarian 72.8% | OVCAR-4 ovarian 66.7% | SK-OV-3 ovarian 104% | IGROV1 ovarian 74.3% | OVCAR-3 ovarian 51.7% | HS 578T breast 37.3% | NCI/ADR-RES ovarian 42.4%

COC1=C[C@]23CCC(=O)N2CCc2cc4c(cc2[C@@H]3[C@@H]1OC(=O)CCCC(C)C)OCO4
active: MOLT-4 leukemia 9.63%
inactive: SK-MEL-2 melanoma 101% | EKVX NSCLC 80.4% | SN12C renal 104% | UO-31 renal 36.3% | TK-10 renal 66.1% | ACHN renal 32.1% | CAKI-1 renal 48% | A498 renal 25% | CCRF-CEM leukemia 59.7% | SR leukemia 18.2% | RPMI-8226 leukemia 22.4% | OVCAR-5 ovarian 78.4% | OVCAR-4 ovarian 54% | SK-OV-3 ovarian 53.7% | IGROV1 ovarian 43.3% | OVCAR-3 ovarian 45% | HS 578T breast 71.8% | NCI/ADR-RES ovarian 74.9%
